# According to PubChem BioAssay AID743293 (Broad Institute, 2014):
# Measured potencies and affinities stand elsewhere. The source made the active and inactive calls.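 How the source made its calls: active means compounds lowering fluorescence with a fitted half-maximal concentration at or below a set limit tied to top dose; inconclusive means flat curve with 30 to 70% inhibition, or poor fit; inactive means the rest.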
# Biological target: Caspase-9 (Homo sapiens) (UniProt P55211)
# Assay: caspase-9 enzyme inhibition, dose response, selectivity assay for caspase-6 inhibitor project, biochemical, fluorescence, plate reader, cherry-picked samples (AID 743293)
# Caspase-9 (Homo sapiens), sequence (P55211 whole entry, looked up): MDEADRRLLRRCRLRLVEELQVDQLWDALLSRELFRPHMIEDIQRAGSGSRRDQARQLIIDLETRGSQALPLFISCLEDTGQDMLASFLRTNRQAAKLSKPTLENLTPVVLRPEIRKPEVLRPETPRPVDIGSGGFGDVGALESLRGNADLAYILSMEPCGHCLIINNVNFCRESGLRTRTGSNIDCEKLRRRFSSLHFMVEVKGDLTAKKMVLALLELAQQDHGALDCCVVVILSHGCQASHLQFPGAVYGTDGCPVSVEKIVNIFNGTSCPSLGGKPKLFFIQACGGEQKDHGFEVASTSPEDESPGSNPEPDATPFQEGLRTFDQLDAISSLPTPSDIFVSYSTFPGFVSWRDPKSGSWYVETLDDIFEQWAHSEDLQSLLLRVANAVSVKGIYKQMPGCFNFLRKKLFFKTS
smiles,measurement,value
CC(Cc1ccc(O)cc1)NCC(O)c1ccc(O)c(O)c1 (stereo unspecified),outcome,inactive
